Each structure is given as a SMILES string. Among all 22,000 compounds or so, about 1,100 (5%) were called active. No stated cut-off is given here; in the data, active means activity score above about 55%; inconclusive means no clear call, values can overlap the other calls; inactive means below that. Many of the other results were omitted from the sample, so actives are more common in it than they were.

The nature of this assay: inhibitors of intracellular Trypanosoma cruzi, primary screen, cell-based, plate reader, single point, set 2 (AID 651903).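 Further: parasites and compound incubated about four days before reading; 0% = median of neutral control wells.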 The conditions noted are these: intracellular Trypanosoma cruzi in host cells, at 5.01 µM, hits give high values.
On to `C[C@@H]1CN([C@H](C)CO)C(=O)Cc2cc(N(C)C)ccc2O[C@@H]1CN(C)Cc1ccccc1`, for which the activity score (inhibition) was -5.53% (inactive).

As to `Cc1noc(C)c1S(=O)(=O)Nc1ccc2c(c1)C(=O)N([C@@H](C)CO)C[C@H](C)[C@H](CN(C)Cc1ccc(C(=O)Nc3ccccc3N)cc1)O2`, the activity score (inhibition) is 74% (active).

`C[C@@H]1CN([C@H](C)CO)C(=O)Cc2cc(NC(=O)Nc3ccc(C(F)(F)F)cc3)ccc2O[C@@H]1CN(C)S(=O)(=O)c1ccccc1`: the activity score (inhibition) is 70% (active).

`C[C@H](CO)N1C[C@H](C)[C@H](CN(C)S(=O)(=O)c2ccc(F)cc2)Oc2ncc(-c3ccc(F)cc3)cc2C1=O`: the activity score (inhibition) is 30.4% (inactive).

As for `COc1ccc(S(=O)(=O)N(C)C[C@@H]2Oc3ccc(NS(=O)(=O)c4cn(C)cn4)cc3C(=O)N([C@@H](C)CO)C[C@@H]2C)cc1`, the activity score (inhibition) was -13% (inactive).

`C[C@H](CO)N1C[C@H](C)[C@@H](CN(C)C)Oc2ccc(N(C)C)cc2C1=O`: the activity score (inhibition) was -14.7% (inactive).

`Cc1ccc(S(=O)(=O)Nc2ccc3c(c2)CC(=O)N([C@@H](C)CO)C[C@H](C)[C@H](CN(C)Cc2ccc(C(=O)Nc4ccccc4N)cc2)O3)cc1`: the activity score (inhibition) was 66.2% (active).

As to `Cc1noc(C)c1NC(=O)Nc1ccc2c(c1)C(=O)N([C@H](C)CO)C[C@H](C)[C@@H](CN(C)C(=O)Nc1ccccc1)O2`, the activity score (inhibition) was -16.8% (inactive).

For `CC(C)NC(=O)Nc1cccc2c1O[C@H](CN(C)Cc1ccc3c(c1)OCO3)[C@H](C)CN([C@H](C)CO)C2=O`, the activity score (inhibition) was -10.8% (inactive).

In the case of `C[C@@H]1CN([C@H](C)CO)C(=O)c2cccc(NC(=O)c3nc4ccccc4s3)c2O[C@H]1CN(C)Cc1ccccc1`, the activity score (inhibition) was 32.1% (inactive).

As to `C[C@H]1CN([C@@H](C)CO)C(=O)Cc2cc(NC(=O)Nc3cccc4ccccc34)ccc2O[C@@H]1CN(C)S(C)(=O)=O`, the activity score (inhibition) was -12.5% (inactive).

On to `C[C@H](CO)N1C[C@H](C)[C@H](CN(C)C(=O)Nc2ccc3c(c2)OCO3)Oc2ccc(NC(=O)Nc3ccccc3)cc2CC1=O`, for which the activity score (inhibition) was -2.34% (inactive).

In the case of `C[C@@H]1CN([C@H](C)CO)C(=O)c2cc(NC(=O)CCCCCC(=O)Nc3ccccc3N)ccc2O[C@@H]1CN(C)S(=O)(=O)c1ccc(Cl)cc1`, the activity score (inhibition) is 15.5% (inactive).

As for `C[C@H]1CN([C@@H](C)CO)C(=O)c2cccc(NS(C)(=O)=O)c2O[C@@H]1CN(C)C(=O)Nc1ccc(F)cc1`, the activity score (inhibition) was -4.72% (inactive).

Turning to `Cc1noc(C)c1NC(=O)Nc1ccc2c(c1)C(=O)N([C@H](C)CO)C[C@H](C)[C@@H](CN(C)S(=O)(=O)c1cn(C)cn1)O2`, the activity score (inhibition) was -7.25% (inactive).

Consider `C[C@@H]1CCCCO[C@@H](CN(C)C(=O)Nc2ccccc2)[C@@H](C)CN([C@H](C)CO)C(=O)c2cc(NC(=O)Nc3ccc(F)cc3)ccc2O1`, for which the activity score (inhibition) is 7.86% (inactive).

For `C[C@@H]1CN([C@@H](C)CO)C(=O)c2cccc(NS(=O)(=O)c3ccc(F)cc3)c2O[C@@H]1CN(C)Cc1ccc(C(=O)O)cc1`, the activity score (inhibition) is -4.66% (inactive).

Regarding `C[C@@H]1CN([C@H](C)CO)C(=O)c2cccc(NS(=O)(=O)c3ccc(F)cc3)c2O[C@@H]1CN(C)C(=O)Nc1ccc(C(F)(F)F)cc1`, the activity score (inhibition) was 65.8% (active).

Consider `C[C@H]1CN([C@@H](C)CO)C(=O)Cc2cc(NS(=O)(=O)c3ccccc3)ccc2O[C@H]1CN(C)Cc1ccc(C(=O)Nc2ccccc2N)cc1`, for which the activity score (inhibition) was 69.5% (active).

Consider `C[C@@H]1CN([C@@H](C)CO)C(=O)Cc2cc(NC(=O)C3CC3)ccc2O[C@@H]1CN(C)S(C)(=O)=O`, for which the activity score (inhibition) is -20.7% (inactive).

On to `C[C@@H]1CN([C@H](C)CO)C(=O)c2cccc(NC(=O)c3nc4ccccc4s3)c2O[C@@H]1CN(C)C`, for which the activity score (inhibition) is -35.8% (inactive).

For the molecule `C[C@@H]1CN([C@H](C)CO)C(=O)Cc2cc(NC(=O)Nc3ccc4c(c3)OCO4)ccc2O[C@H]1CN(C)Cc1ccc(C(=O)O)cc1`, the activity score (inhibition) was -10.7% (inactive).

In the case of `C[C@@H]1CN([C@H](C)CO)C(=O)c2cccc(NC(=O)c3nc4ccccc4s3)c2O[C@@H]1CN(C)Cc1ccc(Oc2ccccc2)cc1`, the activity score (inhibition) is 24.2% (inactive).

With `Cc1ccc(S(=O)(=O)N(C)C[C@@H]2Oc3ccc(NC(=O)Cn4cnnn4)cc3CC(=O)N([C@H](C)CO)C[C@H]2C)cc1`, the activity score (inhibition) is 9.72% (inactive).

In the case of `C[C@@H]1CN([C@H](C)CO)C(=O)c2cccc(NC(=O)CCCCCC(=O)Nc3ccccc3N)c2O[C@H]1CN(C)CC1CCCCC1`, the activity score (inhibition) was 62.4% (active).

For `COc1ccc(S(=O)(=O)Nc2ccc3c(c2)C(=O)N([C@@H](C)CO)C[C@@H](C)[C@@H](CN(C)S(C)(=O)=O)O3)cc1`, the activity score (inhibition) is -8.35% (inactive).

As for `C[C@H]1CN([C@@H](C)CO)C(=O)Cc2cc(NC(=O)Nc3ccc(C(F)(F)F)cc3)ccc2O[C@H]1CN(C)Cc1ccc(C(=O)O)cc1`, the activity score (inhibition) was -28.2% (inactive).

On to `Cc1ccc(S(=O)(=O)Nc2ccc3c(c2)CC(=O)N([C@@H](C)CO)C[C@@H](C)[C@@H](CN(C)S(=O)(=O)c2ccccc2)O3)cc1`, for which the activity score (inhibition) was 52% (inactive).

For the molecule `C[C@H](CO)N1C[C@H](C)[C@H](CN(C)CC2CCCCC2)Oc2ccc(NC(=O)CCN3CCOCC3)cc2CC1=O`, the activity score (inhibition) was -39.1% (inactive).

On to `C[C@H](CO)N1C[C@H](C)[C@H](CN(C)Cc2ccccc2)Oc2ncc(-c3ccccc3)cc2C1=O`, for which the activity score (inhibition) is -4.22% (inactive).

Take `CC(C)NC(=O)N(C)C[C@H]1Oc2ccc(NS(C)(=O)=O)cc2CC(=O)N([C@@H](C)CO)C[C@H]1C`: the activity score (inhibition) was -20.6% (inactive).
